# Assay results from PubChem BioAssay.
# Activity calls are given as the source filed them.
# Tests used:
# [1] = binders of probe aFSTL3 on microarray, primary screen, stem cell growth factor project, biochemical, small-molecule microarray, fluorescence 635/667 (AID 1064); details: higher = more signal;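 further: measures binding of the biotinylated anti-FSTL3 antibody to printed compounds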
# [2] = binders from COS7 lysate, DM2A8 probe, primary screen, torsin A project, cell lysate, small-molecule microarray, fluorescence 635/667 (AID 1065); details: higher = more signal, COS7 lysate expressing mutant human TOR1A
# [3] = binders of probe aFGF2 on microarray, primary screen, stem cell growth factor project, biochemical, small-molecule microarray, fluorescence 635/667 (AID 1067); details: higher = more signal;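 further: measures binding of biotinylated aFGF2 protein to printed compounds on slides; z-score merges feature fluorescence and signal-to-noise across triplicate slides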
# [4] = binders of probe aFGF10 on microarray, primary screen, stem cell growth factor project, biochemical, small-molecule microarray, fluorescence 635/667 (AID 1071); details: higher = more signal;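 further: score merges 667 nm spot intensity and signal to noise from triplicate slides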
# [5] = biological target: Neurogenic locus notch homolog protein 2 (Homo sapiens) (UniProt Q04721); test: Notch2 binders on small-molecule microarrays, primary screen, biochemical, small-molecule microarray, 635 nm fluorescence, stem cell growth factors (AID 1073); details: Notch2 binding, higher = more signal
# [6] = biological target: Pro-neuregulin-1, membrane-bound isoform (Homo sapiens) (UniProt Q02297); test: NRG1 binders on small-molecule microarrays, primary screen, psychiatric disease protein project, biochemical, small-molecule microarray, fluorescence 635/667 (AID 1075); details: NRG1 binding, 635 nm fluorescence, higher = more signal;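 further: score combines 667 nm spot fluorescence with signal to noise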
# Pro-neuregulin-1, membrane-bound isoform (Homo sapiens), sequence (Q02297 whole entry, looked up, the tested form may be a part, canonical isoform): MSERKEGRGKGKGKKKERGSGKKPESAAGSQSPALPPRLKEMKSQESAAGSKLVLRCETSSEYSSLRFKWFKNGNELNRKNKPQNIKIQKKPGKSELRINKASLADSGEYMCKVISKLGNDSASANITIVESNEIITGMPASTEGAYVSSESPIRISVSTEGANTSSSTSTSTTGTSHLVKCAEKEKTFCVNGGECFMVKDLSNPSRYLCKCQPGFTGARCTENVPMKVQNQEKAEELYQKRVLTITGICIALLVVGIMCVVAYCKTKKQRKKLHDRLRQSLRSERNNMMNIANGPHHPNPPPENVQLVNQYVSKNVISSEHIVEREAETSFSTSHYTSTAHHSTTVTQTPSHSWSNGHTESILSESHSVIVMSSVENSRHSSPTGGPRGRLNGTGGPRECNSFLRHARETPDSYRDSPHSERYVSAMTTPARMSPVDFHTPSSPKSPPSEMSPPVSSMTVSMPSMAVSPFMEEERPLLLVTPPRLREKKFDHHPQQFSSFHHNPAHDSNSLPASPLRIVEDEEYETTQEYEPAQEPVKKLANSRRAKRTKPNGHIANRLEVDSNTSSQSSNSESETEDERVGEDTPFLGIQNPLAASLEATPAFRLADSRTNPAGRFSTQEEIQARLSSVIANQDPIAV
# [7] = test system: Neuregulin-1 EGF-like domain; test: binders of neuregulin-1 EGF-like domain, primary screen, biochemical, small-molecule microarray, 635 nm fluorescence (AID 1081); details: small-molecule microarray binding, higher = more signal;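 further: binding of the protein to compounds printed on small-molecule microarray slides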
# [8] = FRG1 promoter luciferase signal modulators, primary screen, FRG1 inhibition for FSHD, cell-based, C2C12 myotubes, firefly/Renilla luciferase, luminescence (AID 1084); details: higher = more signal, called active from +8 up or from −8 down
# [9] = binders of probe aFST on microarray, primary screen, stem cell growth factor project, biochemical, small-molecule microarray, fluorescence 635/667 (AID 1086); details: higher = more signal;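 further: score merges 667 nm fluorescence with signal-to-noise of each printed compound spot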
# [10] = binders of probe aHhip on microarray, primary screen, stem cell growth factor project, biochemical, small-molecule microarray, fluorescence 635/667 (AID 1087); details: higher = more signal;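 further: score merges spot fluorescence at 667nm with spot signal to noise ratio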
# [11] = test system: PRMT1 (protein arginine N-methyltransferase 1); test: PRMT1 binders on small-molecule microarrays, primary screen, biochemical, small-molecule microarray, 635 nm fluorescence (AID 1088); details: small-molecule microarray binding, higher = more signal;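 further: binding of Prmt1 protein to compounds spotted on small-molecule microarray slides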
# [12] = yeast growth modulation, basal conditions, primary screen, YJM789 clinical isolate, OD600, 24 h (AID 1089);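 further: growth of clinical yeast isolate S. cerevisiae YJM 789 seeded 1000 cells per well; test concentration not given here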; details: S. cerevisiae YJM789 growth, higher = more signal, called active from +8 up or from −8 down
# [13] = fission yeast growth modulation, primary screen, strain 972, OD600, 24 h, no modulator (AID 1090);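 further: basal condition with compound alone and no growth modifier present; test concentration not given here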; details: S. pombe 972 growth, higher = more signal, called active from +8 up or from −8 down
# [14] = S. cerevisiae growth modulation with rapamycin, primary screen, strain BY4716, OD600, 96 h (AID 1091); details: higher = more signal, called active from +8 up or from −8 down; further: test concentration not given here
# [15] = biological target: Torsin-1A-interacting protein 2 (Homo sapiens) (UniProt Q8NFQ8); test: LULL1 binders on small-molecule microarray, primary screen, cell lysate, human LULL1 lysate, 635/667 nm fluorescence (AID 1092); details: hLULL1 lysate binding, 635 nm fluorescence, higher = more signal;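 further: probe is lysate of COS7 cells overexpressing human LULL1; score merges per-feature 667 nm fluorescence with signal-to-noise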
# Torsin-1A-interacting protein 2 (Homo sapiens), sequence (Q8NFQ8 whole entry, looked up): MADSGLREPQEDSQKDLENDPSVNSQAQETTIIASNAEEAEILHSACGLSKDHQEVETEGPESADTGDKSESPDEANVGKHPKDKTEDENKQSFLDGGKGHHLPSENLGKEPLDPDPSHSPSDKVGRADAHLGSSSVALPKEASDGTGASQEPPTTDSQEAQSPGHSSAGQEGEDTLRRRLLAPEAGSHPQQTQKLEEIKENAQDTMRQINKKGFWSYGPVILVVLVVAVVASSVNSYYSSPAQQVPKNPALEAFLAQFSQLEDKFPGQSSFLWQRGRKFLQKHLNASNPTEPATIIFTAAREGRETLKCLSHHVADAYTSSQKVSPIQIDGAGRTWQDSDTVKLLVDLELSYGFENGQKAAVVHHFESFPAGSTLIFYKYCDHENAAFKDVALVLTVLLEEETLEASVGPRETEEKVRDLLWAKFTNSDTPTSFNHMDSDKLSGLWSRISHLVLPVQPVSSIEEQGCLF
# [16] = E. coli growth modulation, two-sided OD650, primary screen, E. coli filamentation project, strain DRC41, 24 h (AID 1093); details: OD650, 24 h, higher = more signal, called active from +8 up or from −8 down;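 further: MC1000 strain lacking acrAB efflux and sulA so SOS filamentation is blocked; test concentration not given here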
# [17] = small-molecule microarray binders of probe aLefty2, primary screen, biochemical, biotinylated probe, 635/667 nm fluorescence (AID 1094); details: higher = more signal;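 further: score merges spot fluorescence near 667 nm with spot signal-to-noise ratio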
# [18] = test system: Noggin (protein binding on small-molecule microarray); test: Noggin binders on small-molecule microarray, primary screen, biochemical, 635/667 nm fluorescence (AID 1095); details: 635 nm fluorescence, higher = more signal;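 further: score merges 667 nm feature fluorescence with signal to noise over triplicate slides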
# [19] = biological target: Neurogenic locus notch homolog protein 3 (Homo sapiens) (UniProt Q9UM47); test: NOTCH3 binders on small-molecule microarray, primary screen, biochemical, 635/667 nm fluorescence (AID 1096); details: NOTCH3 binding, 635 nm fluorescence, higher = more signal
# Neurogenic locus notch homolog protein 3 (Homo sapiens), sequence (Q9UM47 whole entry, looked up): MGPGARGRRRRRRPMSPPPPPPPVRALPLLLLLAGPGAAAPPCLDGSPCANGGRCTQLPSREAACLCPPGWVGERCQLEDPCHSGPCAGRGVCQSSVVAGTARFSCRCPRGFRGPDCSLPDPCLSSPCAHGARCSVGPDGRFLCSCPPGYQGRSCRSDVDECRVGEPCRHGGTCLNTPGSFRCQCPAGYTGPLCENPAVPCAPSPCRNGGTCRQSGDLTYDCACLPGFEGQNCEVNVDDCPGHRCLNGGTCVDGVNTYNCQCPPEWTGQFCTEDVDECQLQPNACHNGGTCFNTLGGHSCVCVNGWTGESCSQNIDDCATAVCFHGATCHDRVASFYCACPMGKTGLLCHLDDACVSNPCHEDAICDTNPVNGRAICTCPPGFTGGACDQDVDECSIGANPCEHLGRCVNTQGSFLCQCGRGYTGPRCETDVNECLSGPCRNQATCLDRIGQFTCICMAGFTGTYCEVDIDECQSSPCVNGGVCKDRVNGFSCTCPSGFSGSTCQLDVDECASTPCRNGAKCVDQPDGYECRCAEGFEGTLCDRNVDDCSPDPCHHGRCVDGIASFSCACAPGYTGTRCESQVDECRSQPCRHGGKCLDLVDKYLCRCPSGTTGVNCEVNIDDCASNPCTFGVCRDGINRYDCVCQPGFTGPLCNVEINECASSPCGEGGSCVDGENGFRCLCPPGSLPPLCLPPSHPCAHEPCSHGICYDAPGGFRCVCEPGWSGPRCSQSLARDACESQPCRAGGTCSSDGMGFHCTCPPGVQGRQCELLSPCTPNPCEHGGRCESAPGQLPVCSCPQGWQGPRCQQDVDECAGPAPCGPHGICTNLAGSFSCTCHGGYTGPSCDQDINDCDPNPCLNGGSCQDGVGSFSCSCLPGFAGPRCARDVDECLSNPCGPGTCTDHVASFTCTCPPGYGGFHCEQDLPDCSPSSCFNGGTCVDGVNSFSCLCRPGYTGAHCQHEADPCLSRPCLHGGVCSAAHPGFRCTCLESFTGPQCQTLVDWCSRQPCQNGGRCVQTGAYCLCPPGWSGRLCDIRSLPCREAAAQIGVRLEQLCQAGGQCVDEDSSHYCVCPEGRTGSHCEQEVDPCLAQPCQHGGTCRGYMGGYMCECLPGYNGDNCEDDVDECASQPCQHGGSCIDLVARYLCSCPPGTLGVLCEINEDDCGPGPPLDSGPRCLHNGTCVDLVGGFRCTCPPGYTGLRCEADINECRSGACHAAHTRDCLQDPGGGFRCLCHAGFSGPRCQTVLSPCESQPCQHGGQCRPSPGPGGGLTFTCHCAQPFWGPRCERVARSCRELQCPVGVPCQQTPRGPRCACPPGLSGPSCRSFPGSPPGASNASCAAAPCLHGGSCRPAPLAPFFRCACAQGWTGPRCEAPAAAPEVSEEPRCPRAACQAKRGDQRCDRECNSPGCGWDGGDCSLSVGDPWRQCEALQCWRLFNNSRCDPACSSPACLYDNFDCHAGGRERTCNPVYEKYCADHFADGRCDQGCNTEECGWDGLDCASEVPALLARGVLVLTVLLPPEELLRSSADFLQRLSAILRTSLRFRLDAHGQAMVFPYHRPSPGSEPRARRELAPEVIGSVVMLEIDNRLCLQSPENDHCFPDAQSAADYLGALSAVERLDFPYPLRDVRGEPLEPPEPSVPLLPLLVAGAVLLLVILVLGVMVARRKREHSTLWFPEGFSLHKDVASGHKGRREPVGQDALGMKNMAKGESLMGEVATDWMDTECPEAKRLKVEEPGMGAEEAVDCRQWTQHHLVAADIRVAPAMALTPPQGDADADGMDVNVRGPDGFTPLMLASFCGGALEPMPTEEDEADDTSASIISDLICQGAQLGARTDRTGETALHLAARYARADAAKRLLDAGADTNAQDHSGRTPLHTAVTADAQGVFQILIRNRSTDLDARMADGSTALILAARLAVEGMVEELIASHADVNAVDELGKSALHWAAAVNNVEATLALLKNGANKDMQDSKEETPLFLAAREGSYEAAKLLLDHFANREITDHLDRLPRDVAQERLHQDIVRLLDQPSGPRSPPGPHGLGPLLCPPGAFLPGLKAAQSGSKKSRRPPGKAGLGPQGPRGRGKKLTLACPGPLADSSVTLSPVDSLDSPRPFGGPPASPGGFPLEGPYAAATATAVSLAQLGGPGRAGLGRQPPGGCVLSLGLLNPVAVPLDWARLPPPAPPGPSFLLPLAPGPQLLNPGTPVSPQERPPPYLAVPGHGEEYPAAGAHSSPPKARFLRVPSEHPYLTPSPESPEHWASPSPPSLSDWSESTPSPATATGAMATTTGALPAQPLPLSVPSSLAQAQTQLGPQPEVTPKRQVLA
# [20] = small-molecule microarray binders of probe aEGFR, primary screen, biochemical, biotinylated probe, 635/667 nm fluorescence (AID 1097); details: higher = more signal;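 further: probe is a biotinylated anti-EGFR antibody binding compounds printed on slides; score combines fluorescence near 667 nm and signal to noise of each spot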
Compound,composite z-score [1],composite z-score [2],composite z-score [3],composite z-score [4],composite z-score [5],composite z-score [6],composite z-score [7],z-score [8],composite z-score [9],composite z-score [10],composite z-score [11],z-score [12],z-score [13],z-score [14],composite z-score [15],z-score [16],composite z-score [17],composite z-score [18],composite z-score [19],composite z-score [20]
CC(C)OC(=O)CC(=O)CC(O)c1ccc(C#N)cc1 (stereo not given),0.401,0.435,0.0798,0.356,1.29,0.366,0.552,-0.711 (inactive),0.712,0.0722,0.269,-2.05 (inactive),0.331 (inactive),-0.602 (inactive),1.85,0.0935 (inactive),0.403,-0.263,0.14,0.0541
C=CCC(OC(C)=O)[C@@H]1[C@@H](N(Cc2ccc(-c3ccccc3)cc2)C(=O)Cc2ccc(F)cc2)c2cc(OCCCO)ccc2N1C(=O)c1ccc2ccccc2n1 (stereo not given in full),-0.12,-0.0608,0.0198,-0.372,0.0329,0.164,-0.421,-0.649 (inactive),0.167,0.0623,-0.0414,-0.583 (inactive),-0.0387 (inactive),-0.527 (inactive),0.208,1.47 (inactive),-0.057,-0.423,-0.0833,0.44
COCCOC(=O)N1C(=O)[C@@]2(c3cc(C#CCC(C(=O)OC)C(=O)OC)ccc31)[C@H](c1ccccc1OCCO)N1[C@H](c3ccccc3)[C@H](c3ccccc3)OC(=O)[C@H]1[C@@H]2C(=O)N1CCc2cc(OC)c(OC)cc2C1,-0.257,0.007,-0.126,0.319,1.46,1.09,1.27,-0.285 (inactive),0.638,-0.0655,1.56,0.502 (inactive),0.979 (inactive),3.89 (inactive),2.42,1.92 (inactive),-0.0373,1.64,0.729,0.0637
Cc1ccc(S[C@]2(C(=O)NCCN3CCOCC3)CC(=O)N(Cc3cc(C(F)(F)F)cc(C(F)(F)F)c3)[C@@H]2c2ccc(CO)cc2I)cc1,0.428,-0.542,-0.131,-0.44,-0.297,1.98,0.0049,0.679 (inactive),0.0607,0.0333,0.95,-3.19 (inactive),-4.73 (inactive),14.2 (active),0.509,-1.52 (inactive),-0.183,-1.06,-0.122,-0.0828
CCCN1C(=O)[C@@]2(CCC(=O)OC(C)(C)C)N=C(c3ccc(OCCCO)cc3)O[C@H]2c2ccccc21,-0.0952,0.108,-0.0243,0.102,0.312,0.0163,0.959,-1.22 (inactive),0.0225,-0.191,1.56,-1.25 (inactive),-1.19 (inactive),1.51 (inactive),2.64,1.2 (inactive),0.0272,1.82,0.518,-0.0371
CCC(CC)C(O)C1C=CC2C(=O)N(c3ccccc3)C(=O)C2N1Nc1ccc(C#N)cc1 (stereo not given),1.07,0.693,0.326,0.884,1.64,1.77,1.29,-1.02 (inactive),1.22,-0.271,1.55,-0.295 (inactive),0.621 (inactive),1.28 (inactive),3.2,-0.279 (inactive),0.615,-0.136,1.04,0.334
COc1ccc(CCNC(=O)[C@@H]2c3ccccc3C(=O)N(Cc3ccc(OC(F)(F)F)cc3)[C@H]2c2ccc(CO)cc2)cc1,0.111,0.321,-0.0937,0.252,0.0125,0.75,0.882,-2.61 (inactive),0.322,-0.0672,1.55,-0.392 (inactive),-0.51 (inactive),-0.0066 (inactive),2.48,-0.652 (inactive),-0.169,0.54,0.342,-0.0967
CCOC(=O)C1=C[C@@H](C(C)C)N(S(=O)(=O)c2ccc(C)cc2)[C@H]1c1ccc(C(C)C)cc1,-0.462,0.352,-0.0647,0.543,1.52,0.609,0.683,-1.89 (inactive),0.937,-0.0754,1.25,0.129 (inactive),2.04 (inactive),0.612 (inactive),3.02,-0.35 (inactive),0.112,0.75,1.09,-0.0381
C=CCC(OC(C)=O)[C@@H]1[C@@H](N(Cc2cc3ccccc3o2)C(=O)c2ccc(C)cc2)c2cc(OCCCO)ccc2N1C(=O)c1ccc2ccccc2c1 (stereo not given in full),-0.0336,0.117,-0.0785,0.339,0.112,-0.189,0.38,-2.76 (inactive),-0.0921,-0.201,-0.21,-0.44 (inactive),0.116 (inactive),0.0217 (inactive),0.346,1.65 (inactive),-0.0258,0.341,-0.0158,-0.0536
CCOC(=O)C1=C[C@@H](CC)N(S(=O)(=O)c2ccc(C)cc2)[C@H]1c1ccccc1,0.119,-0.872,0.0603,0.572,1.61,1.1,0.919,-1.74 (inactive),0.962,0.0373,1.18,-0.595 (inactive),0.849 (inactive),0.567 (inactive),2.71,-0.556 (inactive),0.097,0.13,1.1,0.0356
O=C1N(CCS(=O)(=O)c2ccccc2)c2ccccc2C[C@@]12COC(c1ccc(OCCCO)cc1)=N2,-0.178,0.858,0.0887,0.322,1.33,1.11,1.33,1.18 (inactive),0.971,0.075,1.47,0.631 (inactive),-1.07 (inactive),1.14 (inactive),2.9,-0.405 (inactive),0.456,0.75,1.07,0.242
Cc1cc(C)cc(N2C(=O)CS(=O)(=O)C2c2cccc([N+](=O)[O-])c2)c1 (stereo not given),0.228,0.661,0.245,0.366,1.17,1.63,1.04,-1.47 (inactive),1.18,1.53,1.13,-0.703 (inactive),-1.22 (inactive),-0.522 (inactive),2.13,-0.268 (inactive),0.788,0.0104,0.726,0.477
COC(=O)c1ccc(OC)c(/C=C\CC(OC(C)=O)c2ccccc2)c1 (stereo not given),0.428,-0.284,-0.138,0.229,1.2,0.993,0.971,-1.21 (inactive),-0.405,0.206,0.31,-1.71 (inactive),-1.34 (inactive),-0.0987 (inactive),0.879,0.759 (inactive),-0.208,0.0928,0.275,-0.115
C=CCNC(=O)[C@@H]1[C@H]2C(=O)O[C@H](c3ccccc3)[C@H](c3ccccc3)N2[C@H](c2ccc(O)cc2)[C@@]12C(=O)N(C(=O)OCCOC)c1ccccc12,-0.0042,1.11,-0.0434,0.558,0.369,1.51,1.23,0.993 (inactive),0.376,-0.0994,1.53,0.655 (inactive),0.625 (inactive),2.8 (inactive),3.25,1.11 (inactive),-0.0458,0.559,0.509,-0.14
[N-]=[N+]=Nc1ccccc1[C@H]1OC(c2ccc(OCCCO)cc2)=N[C@@]1(CCS(=O)(=O)c1ccccc1)C(=O)O,1.13,0.298,0.051,0.0993,0.402,0.826,0.67,3.83 (inactive),0.697,-0.189,0.164,-0.775 (inactive),-3.52 (inactive),-0.0047 (inactive),3.2,1.46 (inactive),0.308,-0.688,-0.0883,-0.179
CS(=O)(=O)CCOC(=O)C1=CC(c2ccc(CO)cc2)=CC(C2CC2)N(Cc2cc3c(cc2Br)OCO3)C=C1C(=O)OCCS(C)(=O)=O (stereo not given),-0.232,0.28,-0.0266,0.959,1.13,1.78,1.27,-2.1 (inactive),0.566,0.245,1.47,-0.938 (inactive),-6.09 (inactive),-0.247 (inactive),2.83,0.514 (inactive),0.17,0.782,0.929,0.0796
CCCCC=C[C@@H](NC(=O)c1cccs1)c1ccccc1,0.144,0.583,0.121,0.308,1.1,0.736,0.858,-3.42 (inactive),0.409,0.913,-0.0502,0.464 (inactive),0.845 (inactive),1.72 (inactive),2.01,-0.312 (inactive),0.0812,-0.222,0.955,-0.0746
CC(=O)NCCCC[C@@H]1NC(=O)[C@@H]2C[C@H](C(=O)NCCCCN(C)C)[C@H](c3ccc(O)cc3)N2C1=O,0.641,-0.241,-0.168,-0.971,-1.09,-0.463,0.939,-0.816 (inactive),-0.0292,0.0373,-0.0942,-0.442 (inactive),0.169 (inactive),-0.687 (inactive),1.65,1.14 (inactive),-0.0906,-0.126,-0.322,-0.109
Cc1ccccc1C(O)C1C=CC2C(=O)N(C)C(=O)C2N1N1CCCCC1 (stereo not given),0.363,0.831,0.108,1.13,1.54,1.42,1.38,0.703 (inactive),0.927,-0.0296,1.11,0.299 (inactive),0.619 (inactive),-0.417 (inactive),3.18,-1.24 (inactive),0.331,0.21,1.13,-0.0044
[N-]=[N+]=Nc1ccccc1C[C@]1(C(=O)NCCN2CCOCC2)N=C(c2ccc(OCCCO)cc2)O[C@H]1c1ccccc1,-0.283,0.309,-0.085,0.271,1.05,1.07,1.25,-0.897 (inactive),0.892,0.0373,1.31,3.66 (inactive),-1.17 (inactive),-1.78 (inactive),3.24,0.681 (inactive),0.0029,0.599,0.482,0.0756
